# High-throughput results: PubChem, National Center for Advancing Translational Sciences (NCATS)
# Compounds with a hit are over-represented: about 2.4% of the library has one in this group of screens.
# D2 PAM-1 – HTS Assay for Positive Allosteric Modulators of the Human D2 Dopamine Receptor: Primary Screen for Potentiators; 340,000 compounds, 0.34% hits; AID 485347, 2010; potentiation, % at 10 µM; HEK293 T-REx D2, calcium flux, EC20 dopamine potentiation;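 active = potentiation over 3 SD above the plate norm, cut at about 30% in these data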; note: 0% is about no effect
# Target sequence (P14416 whole entry, looked up): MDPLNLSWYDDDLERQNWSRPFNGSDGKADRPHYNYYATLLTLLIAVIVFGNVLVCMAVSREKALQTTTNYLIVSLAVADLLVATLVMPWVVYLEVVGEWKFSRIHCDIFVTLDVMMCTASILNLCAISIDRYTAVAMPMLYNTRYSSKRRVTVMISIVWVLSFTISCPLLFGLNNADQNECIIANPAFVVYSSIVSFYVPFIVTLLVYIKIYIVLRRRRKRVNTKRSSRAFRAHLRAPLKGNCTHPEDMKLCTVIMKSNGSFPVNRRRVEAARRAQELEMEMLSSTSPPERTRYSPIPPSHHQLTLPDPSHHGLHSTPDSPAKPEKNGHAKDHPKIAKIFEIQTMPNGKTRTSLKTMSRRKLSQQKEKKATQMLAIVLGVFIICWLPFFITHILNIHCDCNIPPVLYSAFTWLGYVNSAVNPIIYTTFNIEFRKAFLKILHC
#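 Potentiation of an EC20 dopamine calcium response measured kinetically over 180 s, after a preceding 180 s compound-only read flagging agonists. Cells: inducible Hek293 Trex D2 line, 4000/well, cultured overnight at 30 C before dye loading.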
# D2 ag-1 – Beta-Arrestin HTS for Positive Allosteric Modulators of the Human D2 Dopamine Receptor: Agonists; activation, % (no concentration beside the values); DiscoveRx PathHunter D2 beta-arrestin, luminescence, 90 min; 100% = 57 uM dopamine signal; 360,000 compounds, 0.084% hits; D(2) dopamine receptor (Homo sapiens), P14416; in the data active = activation above about 40%; inconclusive = between about 15% and that limit
#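 Agonist mode: compounds alone added to overnight-plated D2 PathHunter cells for 90 min at 37 C, with 57 uM final dopamine (EC100) defining full response. Beta-arrestin recruitment detected by chemiluminescent reagent, read after 1 h at ambient temperature.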
# D2 ag-2 – HTS Assay for Allosteric Agonists of the Human D2 Dopamine Receptor: Primary Screen for Agonists. D(2) dopamine receptor (Homo sapiens), P14416. 340,000 compounds, 0.53% hits. activation, % at 2 µM. AID 485358, 2010. HEK293 T-REx D2 cells, calcium flux agonist mode;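 active = activation over 3 SD above normal in the single-dose calcium agonist read, cut at about 30% in these data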; note: 0% is about no effect
#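 Agonism is scored from calcium flux in a force-coupled, inducible HEK293 cell line expressing D2, read kinetically for 180 s after compound addition against dopamine controls.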
# D2 PAM-2 – Beta-Arrestin HTS for Positive Allosteric Modulators of the Human D2 Dopamine Receptor: Potentiators. DiscoveRx D2 beta-arrestin cells, luminescence, 90 min; 100% = 57 uM dopamine signal. potentiation, % (no concentration beside the values). 360,000 compounds, 0.23% hits. AID 624464, 2012; in the data active = potentiation above about 50%; inconclusive = mostly about 30% to 49%
#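 D2 cells co-treated with compound plus 50 nM dopamine (EC20) for 90 min at 37 deg C to detect potentiation. Beta-arrestin recruitment was read as enzyme-fragment luminescence after 1 h at ambient temperature. Full response was set by 57 uM dopamine.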
# D2 antag – HTS Assay for Allosteric Antagonists of the Human D2 Dopamine Receptor: Primary Screen for Antagonists; inhibition, % at 10 µM; 340,000 compounds, 2% hits; HEK293 TREx D2 cells, calcium flux, dopamine EC80; AID 485344, 2010; in the data active = inhibition above about 30%; inactive = below that, where a call was filed; note: 0% is about no effect
#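 HEK293 T-REx D2 cells, tet-induced, calcium dye no-wash. Cpd pintool add, 180 s kinetic, then EC80 DA, 180 s kinetic. Ca flux read.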
# An asterisk follows results filed as active; u = inconclusive; x = no result shown.
SMILES,D2 PAM-1,D2 ag-1,D2 ag-2,D2 PAM-2,D2 antag
Cc1csc(/C(=N/OC(=O)c2ccco2)C(N)=O)n1,4,-4,0,-3,42*
COc1ccc(Cn2c(C)nc3oc4cc(OC)ccc4c(=O)c3c2=O)cc1,-11,-6,0,-38,72*
Cn1cc(C(=O)NC2CCCCCC2)c(=O)c2cc(S(=O)(=O)N3CCCC3)ccc21,-1,-5,3,-14,3
COCCNC(=O)c1cccc(OC2CCN(Cc3cccc(C(C)=O)c3)CC2)c1,-6,-6,1,-2,6
Cc1cc[n+](CC(=O)N2CCCc3ccccc32)cc1,-19,2,-1,-11,39*
COc1ccc(C(=O)Nc2c(O)ccc3ccccc23)cc1OC,x,0,x,17,x
N#Cc1ccc(S(=O)(=O)N2CCC(Oc3cccc(C(F)(F)F)c3)CC2)cc1,-6,x,1,x,x
COc1cccc(OCCSc2nc3ccccc3n2CC(=O)N2CCCCC2)c1,x,x,8,x,x
CCN(Cc1ccccc1)C1CCN(Cc2ccc(SC)cc2)CC1,x,-2,x,-13,x
Cc1ccccc1CC(=O)N1CCN(C(=O)c2ccco2)CC1,6,-2,0,-10,6
CN(C)C(CNC(=O)c1ccc(-c2ccccc2)cc1)c1ccccc1 (configuration not stated),0,0,0,-19,31*
Cc1ccc(C(=O)NNC(=S)NC(=O)c2ccc(Cl)cc2Cl)cc1,-23,-2,70*,1,-1
CCOC(=O)N1N=C(CC)CC1(O)C(F)(F)F (configuration not stated),38*,-3,0,-10,5
Cc1ccc2[nH]c3c(c2c1)CN(C)CC3,-30,-3,2,-36,31*
O=C1/C(=C\c2cc([N+](=O)[O-])ccc2O)SC(=S)N1Cc1ccc(Cl)cc1,4,-7,90*,-13,-14
CC1=CC2=NC(=O)/C(=C/c3coc4ccc(Cl)cc4c3=O)C(=N)N2O1,-4,1,64*,0,3
O=C(O)/C(=C/c1ccco1)NC(=O)c1ccccc1,1,-1,1,-12,34*
Cc1ccccc1OCc1nc(-c2ccc(NC(=O)c3ccco3)cc2)no1,43*,7,-1,6,-31
CC(=O)Nc1ccc(S(=O)(=O)N2CCN(Cc3ccccn3)CC2)cc1,1,-1,4,-10,23
O=C(NC(=S)Nc1nc2c(s1)CCCC2)c1ccccc1,-18,-2,4,-17,35*
Cc1cccc(CSc2ncc(Cl)c(C(=O)Nc3sc4c(c3C#N)CCCC4)n2)c1,7,x,0,x,x
N/C(Cc1ccc(Cl)cc1)=N\OC(=O)c1cccc2ccccc12,-9,u,2,86*,-7
COc1cccc(C(=O)N(c2ccc(OC)cc2OC)C2C=CS(=O)(=O)C2)c1 (configuration not stated),-6,-2,0,-7,30*
O=C(NCCCN1CCN(c2ccc(F)cc2)CC1)C1CCCN(c2ncnc3c2nc2n3CCCCC2)C1 (configuration not stated),-5,-1,0,-17,26
O=C(C1=C[C@@H](c2coc3ccccc3c2=O)C[C@@H](OCCCCO)O1)N1CCOCC1,13,-4,0,-9,62*
SMILES,D2 PAM-1,D2 ag-1,D2 ag-2,D2 PAM-2,D2 antag
CC1=C(/C=C/C(C)=C/C=C/C(C)=C\C(=O)O)C(C)(C)CCC1,x,-1,x,-5,x
CCn1cc2nc(SCC(=O)Nc3ccccc3C(F)(F)F)n(Cc3ccc(C)cc3)c(=O)c2n1,-6,x,0,x,x
Cc1cccc(NC(=O)CCCN2C(=O)c3ccccc3C2=O)n1,2,-5,2,-12,34*
O=C1CCCC/C1=C/Nc1cccc(C(F)(F)F)c1,0,-2,0,-3,34*
O=C(NC(=S)NCc1ccccc1)c1ccccc1,9,1,-1,-8,36*
Cc1onc(-c2ccccc2)c1C(=O)Nc1nnc(COc2ccc(Cl)cc2)s1,x,0,1,u,39*
O=C(c1ccco1)N1N=C2CCCCCC2C1(O)C(F)(F)F (configuration not stated),32*,-3,-1,1,-5
COC(=O)Cc1c(C)c2ccc3c(c2oc1=O)CN(Cc1ccccc1OC)CO3,17,x,-1,x,x
Cn1cc(C(=O)NC2CCCCCCC2)c(=O)c2cc(S(=O)(=O)N3CCCC3)ccc21,32*,-2,2,-6,-10
Cc1cc2ncn(C3CC(=O)N(Cc4ccccc4)C3=O)c2cc1C (configuration not stated),39*,3,0,11,-15
COc1ccc(CNS(=O)(=O)c2ccc(N3CCCCS3(=O)=O)cc2)cc1,0,x,0,x,x
O=C(CCCc1nc(-c2ccccc2)no1)Nc1cccnc1,x,1,x,7,x
Cc1ccc(C2(C)NC(=O)N(CCOc3ccccc3)C2=O)cc1 (configuration not stated),-5,-4,0,9,-12
Cc1ccccc1C(=O)Nc1ccnn1C1CCN(CCCc2ccccc2)CC1,17,u,2,-7,-13
CCc1cc2c(=O)oc(-c3ccc(Br)cc3)nc2s1,11,-3,-1,-6,33*
CC(C)(C)CN1CCC(Oc2cccc(C(=O)N3CCNC(=O)C3(C)C)c2)CC1,7,-4,0,-13,32*
Cc1[nH]c2ccc(C(=O)NCCCN3CCCCCC3)cc2c1C,-13,2,1,-38,62*
CCCCOc1ccc(C2=NC(c3ccncc3)=Nc3ccc(OCC)cc3N2)cc1,-1,x,-1,x,x
